Measured values: PubChem BioAssay (EPA / NIEHS)
Inconclusive results are not listed. The source made the active and inactive calls. How the source made its calls, unless noted: active means hit-call score of the fitted dose curve at least 0.9, where 1 is the maximum; inactive means score below 0.9.

Key:
[1] = target: Paired box protein Pax-6 (Homo sapiens) (UniProt P26367); test: ATG_Pax6_CIS: Attagene CIS-FACTORIAL HepG2 Assay for human Paired Box 6 (PAX6) (AID 2282956); details: HepG2 CIS-FACTORIAL PAX6 reporter transcription, RNA readout; actives raise or lower the signal
Chain of Paired box protein Pax-6 (Homo sapiens) (P26367 whole entry, looked up): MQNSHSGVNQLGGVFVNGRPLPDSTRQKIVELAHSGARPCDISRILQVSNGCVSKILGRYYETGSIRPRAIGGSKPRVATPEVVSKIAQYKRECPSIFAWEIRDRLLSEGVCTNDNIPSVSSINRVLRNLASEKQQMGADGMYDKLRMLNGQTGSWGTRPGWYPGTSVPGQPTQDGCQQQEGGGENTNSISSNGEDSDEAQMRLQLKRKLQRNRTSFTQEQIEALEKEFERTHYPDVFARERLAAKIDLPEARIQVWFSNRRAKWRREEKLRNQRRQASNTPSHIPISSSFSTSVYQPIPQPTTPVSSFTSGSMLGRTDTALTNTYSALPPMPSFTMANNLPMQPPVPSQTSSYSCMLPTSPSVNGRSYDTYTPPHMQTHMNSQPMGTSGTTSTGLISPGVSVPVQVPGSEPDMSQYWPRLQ
Summary of the method: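 Readout: reporter transcript fluorescence after RT-PCR and capillary electrophoresis. Cells: HepG2, transiently transfected with cis-regulated MRTUs. Exposure 24 h. Gain or loss of signal fitted bidirectionally relative to DMSO.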

[2] = ATG_PXRE_CIS: Attagene CIS-FACTORIAL HepG2 Assay for human Pregnane X Receptor Element (PXRE) (AID 2282957); details: HepG2 Attagene CIS-FACTORIAL PXRE reporter, mRNA; actives raise or lower the signal
Summary of the method: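 Bidirectional activity, baselined to DMSO, derived from reporter mRNA fluorescence (RT-PCR plus capillary electrophoresis) in HepG2 cells bearing cis-promoter reporter units, 24 h exposure.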

[3] = ATG_PPRE_CIS: Attagene CIS-FACTORIAL HepG2 Assay for human Peroxisome Proliferator-activated Response Element (PPRE) (AID 2282958); details: HepG2 PPRE cis-element reporter, Attagene transcription factor profiling; actives raise or lower the signal
Summary of the method: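 Read-out: fluorescent reporter mRNA fragments resolved by capillary electrophoresis after RT-PCR. HepG2 cells carried transiently transfected PPRE-driven cis reporter constructs and were dosed for 24 h; gain or loss of signal fitted relative to DMSO.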

[4] = ATG_RORE_CIS: Attagene CIS-FACTORIAL HepG2 Assay for human RAR-related Orphan Receptor Element (RORE) (AID 2282959); details: HepG2 Attagene cis-factorial RORE reporter, mRNA; actives raise or lower the signal
Summary of the method: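 Readout: fluorescent reporter mRNA by RT-PCR plus capillary electrophoresis, 24 h after dosing transfected HepG2 cells. Endogenous transcription factor activity on a cis promoter element is measured. Gain or loss of signal fitted against DMSO.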

[5] = ATG_Sox_CIS: Attagene CIS-FACTORIAL HepG2 Assay for human SRY-box transcription factor (SOX) (AID 2282960); details: HepG2 Attagene cis-factorial SOX reporter, mRNA; actives raise or lower the signal
Summary of the method: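 Read-out: fluorescent RT-PCR products of SOX1-linked reporter transcripts resolved by capillary electrophoresis, fitted bidirectionally against DMSO. Transiently transfected HepG2 cells, 24 h after chemical exposure, endogenous transcription factor activity.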

[6] = target: Transcription factor Sp1 (Homo sapiens) (UniProt P08047); test: ATG_Sp1_CIS: Attagene CIS-FACTORIAL HepG2 Assay for human Specificity Protein 1 (Sp1) (AID 2282961); details: HepG2 Sp1 cis-reporter transcription, actives raise or lower the signal
Chain of Transcription factor Sp1 (Homo sapiens) (P08047 whole entry, looked up): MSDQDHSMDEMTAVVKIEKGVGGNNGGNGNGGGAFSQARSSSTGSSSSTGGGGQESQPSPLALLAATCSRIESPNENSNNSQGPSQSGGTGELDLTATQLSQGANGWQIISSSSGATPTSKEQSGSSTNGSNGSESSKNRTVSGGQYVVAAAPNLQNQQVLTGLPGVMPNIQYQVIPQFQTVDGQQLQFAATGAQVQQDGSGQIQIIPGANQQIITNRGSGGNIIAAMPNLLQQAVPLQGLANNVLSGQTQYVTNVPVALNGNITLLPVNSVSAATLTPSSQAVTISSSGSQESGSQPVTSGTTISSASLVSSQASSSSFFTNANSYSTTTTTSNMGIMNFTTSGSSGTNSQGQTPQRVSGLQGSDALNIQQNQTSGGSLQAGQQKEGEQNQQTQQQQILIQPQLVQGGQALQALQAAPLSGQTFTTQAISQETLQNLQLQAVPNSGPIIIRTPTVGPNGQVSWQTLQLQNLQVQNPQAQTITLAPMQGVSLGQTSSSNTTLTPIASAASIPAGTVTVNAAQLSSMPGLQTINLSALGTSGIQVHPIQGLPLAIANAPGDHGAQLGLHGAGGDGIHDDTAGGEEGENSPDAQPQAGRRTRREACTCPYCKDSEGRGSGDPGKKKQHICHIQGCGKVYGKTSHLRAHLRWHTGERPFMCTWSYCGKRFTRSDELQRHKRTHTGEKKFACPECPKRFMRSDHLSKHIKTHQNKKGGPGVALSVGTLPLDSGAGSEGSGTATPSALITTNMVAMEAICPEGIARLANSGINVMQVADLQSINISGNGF
Summary of the method: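 Read-out: fluorescence of 6-FAM-labeled, HpaI-digested RT-PCR products separated by capillary electrophoresis. HepG2 cells carried transfected cis-element reporter units and were exposed to chemicals for 24 h; gain or loss of signal fitted relative to DMSO.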

[7] = ATG_SREBP_CIS: Attagene CIS-FACTORIAL HepG2 Assay for human Sterol Regulatory Element Binding (SREBP) (AID 2282962); details: HepG2 Attagene cis-factorial SREBP reporter, mRNA; actives raise or lower the signal
Summary of the method: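 Readout: fluorescent reporter-transcript peaks resolved by capillary electrophoresis after RT-PCR. Cells were human HepG2 carrying transfected cis-promoter reporter constructs, dosed for 24 h. Gain or loss of signal was fitted against DMSO controls.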

[8] = target: Signal transducer and activator of transcription 3 (Homo sapiens) (UniProt P40763); test: ATG_STAT3_CIS: Attagene CIS-FACTORIAL HepG2 Assay for human Signal Transducer and Activator of Transcription 3 (STAT3) (AID 2282963); details: HepG2, Attagene cis-factorial STAT3 reporter transcription; actives raise or lower the signal
Chain of Signal transducer and activator of transcription 3 (Homo sapiens) (P40763 whole entry, looked up): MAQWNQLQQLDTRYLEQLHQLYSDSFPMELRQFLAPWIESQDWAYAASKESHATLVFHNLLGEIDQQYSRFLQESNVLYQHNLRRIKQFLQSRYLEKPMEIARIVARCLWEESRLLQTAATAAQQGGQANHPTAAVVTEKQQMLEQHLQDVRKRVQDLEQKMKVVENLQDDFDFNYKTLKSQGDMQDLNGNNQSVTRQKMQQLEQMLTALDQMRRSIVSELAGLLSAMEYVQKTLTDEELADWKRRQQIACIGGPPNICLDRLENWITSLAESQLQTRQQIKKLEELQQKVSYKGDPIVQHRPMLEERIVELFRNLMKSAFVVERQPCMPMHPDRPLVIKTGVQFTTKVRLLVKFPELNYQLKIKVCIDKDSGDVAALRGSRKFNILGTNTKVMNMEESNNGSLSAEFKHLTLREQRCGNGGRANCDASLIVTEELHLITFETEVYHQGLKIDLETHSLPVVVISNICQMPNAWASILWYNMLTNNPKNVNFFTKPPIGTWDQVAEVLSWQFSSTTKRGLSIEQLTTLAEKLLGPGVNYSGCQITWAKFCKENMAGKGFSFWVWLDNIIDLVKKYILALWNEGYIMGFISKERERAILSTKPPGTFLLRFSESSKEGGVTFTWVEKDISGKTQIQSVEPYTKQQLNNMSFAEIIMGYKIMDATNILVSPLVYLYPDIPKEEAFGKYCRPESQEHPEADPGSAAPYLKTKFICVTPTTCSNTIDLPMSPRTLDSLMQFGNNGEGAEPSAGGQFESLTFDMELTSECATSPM
Summary of the method: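 Uses human liver HepG2 transiently carrying cis-regulated reporter transcription units. Following 24 h dosing, reporter mRNA induction was detected by RT-PCR and capillary electrophoresis, analysed bidirectionally versus DMSO.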

[9] = ATG_TA_CIS: Attagene CIS-FACTORIAL HepG2 Assay for human TA Basal Promoter (AID 2282964); details: HepG2 Attagene CIS-factorial TA basal promoter reporter; actives raise or lower the signal
Summary of the method: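 Transfected HepG2, 24 h compound exposure; RNA → RT-PCR → FAM primer extension → HpaI cut → CE fluorescence. Gain/loss-of-signal fitted against DMSO negative control. Background-control readout.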

[10] = ATG_TAL_CIS: Attagene CIS-FACTORIAL HepG2 Assay for human TAL Basal Promoter (AID 2282966); details: HepG2 Attagene cis-factorial TAL promoter reporter; actives raise or lower the signal;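 further: background control endpoint measuring basal TAL promoter reporter mRNA not a specific factor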
Summary of the method: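 Human hepatoma HepG2 cells, transfected with promoter-regulated reporter units, were treated 24 h. Reporter transcript levels, measured through RT-PCR and capillary electrophoresis, were fitted for gain or loss relative to DMSO.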

[11] = ATG_TGFb_CIS: Attagene CIS-FACTORIAL HepG2 Assay for human Transforming Growth Factor (TGF) (AID 2282967); details: HepG2 Attagene CIS TGFb reporter, mRNA transcription; actives raise or lower the signal
Summary of the method: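 Readout: fluorescently labeled reporter cDNA fragments resolved by capillary electrophoresis after RT-PCR. Transfected HepG2 cells dosed for 24 h; endogenous TF activity at TGFB1-linked cis element; gain or loss fitted relative to DMSO.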

[12] = target: X-box-binding protein 1 (Homo sapiens) (UniProt P17861); test: ATG_Xbp1_CIS: Attagene CIS-FACTORIAL HepG2 Assay for human X-box Binding Protein 1 (XBP1) (AID 2282972); details: HepG2 XBP1 cis-element reporter, Attagene multiplex; actives raise or lower the signal
Chain of X-box-binding protein 1 (Homo sapiens) (P17861 whole entry, looked up, the tested form may be a part): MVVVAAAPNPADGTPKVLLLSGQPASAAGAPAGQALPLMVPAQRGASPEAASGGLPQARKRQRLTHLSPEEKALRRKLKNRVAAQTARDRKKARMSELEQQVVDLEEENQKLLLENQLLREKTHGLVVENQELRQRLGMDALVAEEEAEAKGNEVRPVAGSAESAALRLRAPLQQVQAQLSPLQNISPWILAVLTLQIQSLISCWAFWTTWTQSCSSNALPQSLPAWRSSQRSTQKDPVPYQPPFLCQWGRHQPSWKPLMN
Summary of the method: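 Read-out: fluorescent reporter mRNA fragments resolved by capillary electrophoresis after RT-PCR. Human HepG2 liver cells carried transfected cis-promoter reporter units and were exposed to chemicals for 24 hours. Gain or loss of signal fitted relative to DMSO baseline.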

[13] = ATG_GAL4_TRANS: Attagene TRANS-FACTORIAL HepG2 Assay for GAL4 (Internal Marker) (AID 2282976; active means hit-call score of the fitted dose curve at least 0.9, where 1 is the maximum); details: HepG2 Attagene TRANS GAL4 internal marker reporter
Summary of the method: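 Liver HepG2 line bearing multiplexed GAL4-UAS reporter constructs; 24 h chemical treatment. Transcripts were quantified as fluorescent fragments on capillary electrophoresis after RT-PCR and HpaI cut, with activity fitted upward from DMSO.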

[14] = ATG_TCF_b_cat_CIS: Attagene CIS-FACTORIAL HepG2 Assay for human T-Cell-Factor with beta-catenin (TCF/b-cat) (AID 2282965); details: HepG2 TCF/beta-catenin cis-reporter transcription, actives raise or lower the signal
Summary of the method: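 Using capillary electrophoresis as the read-out, labelled reporter cDNA fragments from transiently transfected HepG2 were sized and quantified. Exposure lasted 24 hours; activity in either direction was referenced to DMSO.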

[15] = ATG_VDRE_CIS: Attagene CIS-FACTORIAL HepG2 Assay for human Vitamin D Receptor Element (VDRE) (AID 2282968); details: HepG2 VDRE cis-reporter transcription, actives raise or lower the signal
Summary of the method: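 Transfected HepG2 reporter cells, chemical treatment 24 h. RNA isolated, cDNA amplified with reporter-specific primers, products analysed by capillary electrophoresis. Endpoint fitted in both directions versus DMSO.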

[16] = target: Estrogen receptor (Homo sapiens) (UniProt P03372); test: ATG_ERa_TRANS: Attagene TRANS-FACTORIAL HepG2 Assay for human Estrogen Receptor alpha (ERa) (AID 2282970; active means hit-call score of the fitted dose curve at least 0.9, where 1 is the maximum); details: HepG2 Attagene TRANS ERa GAL4 reporter, mRNA
Chain of Estrogen receptor (Homo sapiens) (P03372 whole entry, looked up, the tested form may be a part): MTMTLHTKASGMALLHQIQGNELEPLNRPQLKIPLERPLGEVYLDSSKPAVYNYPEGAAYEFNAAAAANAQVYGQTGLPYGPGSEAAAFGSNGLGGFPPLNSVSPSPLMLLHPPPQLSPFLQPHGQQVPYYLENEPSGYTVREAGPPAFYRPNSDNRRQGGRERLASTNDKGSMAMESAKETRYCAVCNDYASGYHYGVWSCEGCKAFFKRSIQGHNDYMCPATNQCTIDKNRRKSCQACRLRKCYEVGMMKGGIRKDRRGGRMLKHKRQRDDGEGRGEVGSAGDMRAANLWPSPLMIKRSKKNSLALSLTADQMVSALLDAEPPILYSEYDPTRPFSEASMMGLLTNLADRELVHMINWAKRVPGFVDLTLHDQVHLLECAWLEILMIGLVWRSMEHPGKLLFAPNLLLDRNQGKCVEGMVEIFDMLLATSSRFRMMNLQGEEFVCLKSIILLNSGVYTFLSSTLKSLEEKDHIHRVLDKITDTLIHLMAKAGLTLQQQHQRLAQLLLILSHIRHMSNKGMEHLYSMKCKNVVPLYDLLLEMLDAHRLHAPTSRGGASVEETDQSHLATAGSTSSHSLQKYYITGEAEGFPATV
Summary of the method: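 Signal derives from fluorescence of labelled reporter PCR fragments separated by capillary electrophoresis. HepG2 cells transiently carrying multiple GAL4-UAS reporter units were treated 24 hours, and induction above DMSO baseline was fitted as activity.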

[17] = target: Estrogen-related receptor gamma (Homo sapiens) (UniProt P62508); test: ATG_ERRg_TRANS: Attagene TRANS-FACTORIAL HepG2 Assay for human Estrogen-Related Receptor gamma (ERRg) (AID 2282977; active means hit-call score of the fitted dose curve at least 0.9, where 1 is the maximum;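 further: hits increase reporter signal over DMSO so potencies reflect activators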); details: HepG2 Attagene TRANS reporter, ERRg transactivation
Chain of Estrogen-related receptor gamma (Homo sapiens) (P62508 whole entry, looked up, the tested form may be a part): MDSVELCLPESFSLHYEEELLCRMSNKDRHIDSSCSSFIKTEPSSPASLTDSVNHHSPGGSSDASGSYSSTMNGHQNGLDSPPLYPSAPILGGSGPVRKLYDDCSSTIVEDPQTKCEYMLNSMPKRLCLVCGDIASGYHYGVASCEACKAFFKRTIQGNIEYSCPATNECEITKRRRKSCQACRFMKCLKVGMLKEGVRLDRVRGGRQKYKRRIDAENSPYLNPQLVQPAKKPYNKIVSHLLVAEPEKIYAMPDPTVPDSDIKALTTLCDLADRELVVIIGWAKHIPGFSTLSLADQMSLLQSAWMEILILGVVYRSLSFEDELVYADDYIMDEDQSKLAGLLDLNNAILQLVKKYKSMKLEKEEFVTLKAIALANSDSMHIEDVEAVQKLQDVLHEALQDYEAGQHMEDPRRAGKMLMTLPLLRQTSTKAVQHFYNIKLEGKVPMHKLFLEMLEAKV
Summary of the method: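 Exogenous NR-Gal4 chimera activity was assessed in HepG2 cells bearing transfected GAL4-UAS reporters. After 24 h dosing, total RNA underwent RT-PCR, fluorescent primer extension and HpaI digestion before capillary electrophoresis, with gain of signal scored against DMSO.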

[18] = ATG_M_19_TRANS: Attagene TRANS-FACTORIAL HepG2 Assay for M19 Transcription Factor (Internal Marker) (AID 2282974; active means hit-call score of the fitted dose curve at least 0.9, where 1 is the maximum); details: HepG2 Attagene TRANS-FACTORIAL M19 internal marker reporter
Summary of the method: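 24 h chemical exposure of transiently transfected HepG2 (MRTU library). RNA → oligo(dT) RT → PCR → 6-FAM labelling → HpaI cut → CE fluorescence. Positive-direction fit vs DMSO baseline; background internal-marker readout.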

[19] = target: Nuclear receptor subfamily 1 group I member 3 (Homo sapiens) (UniProt Q14994); test: ATG_CAR_TRANS: Attagene TRANS-FACTORIAL HepG2 Assay for human Constitutive Androstane Receptor (CAR) (AID 2282969; active means hit-call score of the fitted dose curve at least 0.9, where 1 is the maximum;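 further: activators raise reporter mRNA above DMSO so AC50 marks induction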); details: HepG2 Attagene TRANS-FACTORIAL CAR reporter
Chain of Nuclear receptor subfamily 1 group I member 3 (Homo sapiens) (Q14994 whole entry, looked up, the tested form may be a part): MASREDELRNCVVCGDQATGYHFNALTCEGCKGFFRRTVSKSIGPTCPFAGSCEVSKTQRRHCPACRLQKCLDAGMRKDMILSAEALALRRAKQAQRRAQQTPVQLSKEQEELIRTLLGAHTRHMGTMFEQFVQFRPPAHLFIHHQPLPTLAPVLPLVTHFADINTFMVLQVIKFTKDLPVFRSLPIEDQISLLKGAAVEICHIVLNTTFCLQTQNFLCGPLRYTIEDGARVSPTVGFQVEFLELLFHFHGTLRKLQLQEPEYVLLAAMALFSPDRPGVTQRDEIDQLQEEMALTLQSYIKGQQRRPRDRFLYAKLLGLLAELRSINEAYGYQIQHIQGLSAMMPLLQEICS
Summary of the method: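 Steps: transient transfection of HepG2 with multiple GAL4-UAS reporter units; 24 h compound incubation; RNA isolation, RT-PCR, 6-FAM primer extension, HpaI digest; capillary electrophoresis. Gain-of-signal relative to DMSO negative control.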

[20] = target: Steroid hormone receptor ERR1 (Homo sapiens) (UniProt P11474); test: ATG_ERRa_TRANS: Attagene TRANS-FACTORIAL HepG2 Assay for human Estrogen-Related Receptor alpha (ERRa) (AID 2282971; active means hit-call score of the fitted dose curve at least 0.9, where 1 is the maximum); details: HepG2 Attagene TRANS reporter, ERRa transactivation
Chain of Steroid hormone receptor ERR1 (Homo sapiens) (P11474 whole entry, looked up, the tested form may be a part): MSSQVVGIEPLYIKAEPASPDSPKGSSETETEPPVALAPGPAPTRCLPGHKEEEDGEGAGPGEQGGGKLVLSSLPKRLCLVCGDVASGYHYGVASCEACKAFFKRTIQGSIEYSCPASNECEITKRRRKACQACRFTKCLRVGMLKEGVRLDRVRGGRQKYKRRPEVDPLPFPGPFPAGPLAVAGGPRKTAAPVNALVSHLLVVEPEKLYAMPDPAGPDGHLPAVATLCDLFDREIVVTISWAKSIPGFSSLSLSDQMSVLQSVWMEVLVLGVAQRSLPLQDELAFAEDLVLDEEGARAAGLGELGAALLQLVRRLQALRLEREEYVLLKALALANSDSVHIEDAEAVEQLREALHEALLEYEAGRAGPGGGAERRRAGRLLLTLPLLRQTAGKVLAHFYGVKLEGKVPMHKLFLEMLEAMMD
Summary of the method: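 Signal gain relative to DMSO for an ERRa-Gal4 chimeric receptor, read as reporter mRNA by RT-PCR/capillary electrophoresis. Human HepG2 liver cells, transient multiplex reporter transfection, 24 h chemical exposure.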

## O=C(Nc1cccc(C(F)(F)F)c1)c1cc(Br)cc(Br)c1O
[1]
  AC50: 78.9 µM (active)
[2]
  outcome: inactive
[3]
  outcome: inactive
[4]
  AC50: 2.29 µM (active)
[5]
  AC50: 79.3 µM (active)
[6]
  AC50: 100 µM (active)
[7]
  AC50: 21.5 µM (active)
[8]
  outcome: inactive
[9]
  AC50: 43.9 µM (active)
[10]
  AC50: 145 µM (active)
[11]
  outcome: inactive
[12]
  AC50: 26.4 µM (active)
[13]
  outcome: inactive

## Nc1ccc(Oc2ccc(N)c(N)c2)cc1
[1]
  outcome: inactive
[2]
  outcome: inactive
[3]
  AC50: 58.4 µM (active)
[4]
  AC50: 27.5 µM (active)
[5]
  outcome: inactive
[6]
  outcome: inactive
[7]
  outcome: inactive
[9]
  outcome: inactive
[14]
  outcome: inactive
[10]
  outcome: inactive
[11]
  outcome: inactive
[15]
  outcome: inactive
[16]
  outcome: inactive
[12]
  outcome: inactive
[13]
  outcome: inactive
[17]
  outcome: inactive

## CC(C)(C)c1n[nH]c(=O)n(N)c1=O
[1]
  outcome: inactive
[2]
  outcome: inactive
[3]
  outcome: inactive
[4]
  outcome: inactive
[5]
  outcome: inactive
[6]
  outcome: inactive
[7]
  outcome: inactive
[8]
  outcome: inactive
[9]
  outcome: inactive
[10]
  outcome: inactive
[11]
  outcome: inactive
[15]
  outcome: inactive
[12]
  outcome: inactive
[18]
  outcome: inactive
[13]
  outcome: inactive
[17]
  outcome: inactive

## COc1cc(NC(=O)CC(C)=O)c(OC)cc1Cl
[1]
  outcome: inactive
[2]
  AC50: 31.5 µM (active)
[3]
  outcome: inactive
[4]
  outcome: inactive
[5]
  outcome: inactive
[6]
  outcome: inactive
[7]
  outcome: inactive
[9]
  outcome: inactive
[10]
  outcome: inactive
[11]
  outcome: inactive
[19]
  outcome: inactive
[16]
  outcome: inactive
[20]
  outcome: inactive
[12]
  outcome: inactive
[18]
  outcome: inactive
[13]
  outcome: inactive
[17]
  outcome: inactive

## O=C1Nc2ccccc2C1(c1ccc(O)cc1)c1ccc(O)cc1
[1]
  AC50: 70.7 µM (active)
[2]
  outcome: inactive
[3]
  outcome: inactive
[4]
  outcome: inactive
[5]
  AC50: 63.9 µM (active)
[6]
  outcome: inactive
[7]
  AC50: 27.2 µM (active)
[8]
  outcome: inactive
[14]
  AC50: 40.9 µM (active)
[10]
  outcome: inactive
[11]
  outcome: inactive
[15]
  AC50: 17.8 µM (active)
[12]
  AC50: 48.8 µM (active)

## CC(C)(C)c1ccc(-c2ccc(C(C)(C)C)cc2)cc1
[1]
  outcome: inactive
[2]
  outcome: inactive
[3]
  outcome: inactive
[4]
  outcome: inactive
[5]
  outcome: inactive
[6]
  outcome: inactive
[7]
  outcome: inactive
[9]
  outcome: inactive
[10]
  outcome: inactive
[11]
  outcome: inactive
[16]
  outcome: inactive
[12]
  outcome: inactive

## C=C[Si](OC(C)=O)(OC(C)=O)OC(C)=O
[1]
  outcome: inactive
[2]
  AC50: 3.6 µM (active)
[3]
  outcome: inactive
[4]
  outcome: inactive
[5]
  outcome: inactive
[6]
  outcome: inactive
[7]
  outcome: inactive
[8]
  outcome: inactive
[9]
  outcome: inactive
[10]
  outcome: inactive
[11]
  outcome: inactive
[19]
  outcome: inactive
[12]
  outcome: inactive
[18]
  outcome: inactive
[13]
  outcome: inactive
